High-throughput results as filed in PubChem BioAssay.
Vaccinia Venus: inhibitors of vaccinia virus (Venus reporter); Vaccinia virus Venus reporter expression, fluorescence; Potency, µM (top dose mostly 36.5 µM), for the others: at the top dose activity change, negative = inhibition, actives largely listed as inhibitors; hit rate 0.46% among 330,000; AID 720580; calls by dose curve; tested in A549 cells; further: potency means the concentration at half of the fitted maximal effect; nearly all actives have a fitted effect of over 30% in size
MARV entry inh: blocks Marburg virus binding to or entry into cells. hit rate 1.8% among 300,000. Marburg virus pseudotyped entry inhibition, cell reporter. AID 540276. Potency, µM (titrated, usually from 37.8 µM), inactives show top-dose activity change, negative = inhibition, actives largely listed as inhibitors; calls by dose curve; tested in HEK293 cells; further: potency means the concentration at half of the fitted maximal effect
VACV mCherry inh: inhibitors of vaccinia virus infection (mCherry reporter signal); Vaccinia virus mCherry reporter infection, fluorescence; Potency, µM (top dose mostly 36.5 µM), for inactives: top-dose activity change, negative = inhibition, usual class: inhibitors; hit rate 0.63% among 310,000; calls by dose curve; tested in A549 cells; further: potency means the concentration at half of the fitted maximal effect; nearly all actives have a fitted effect of over 35% in size
HCMV antiviral: inhibitors of human cytomegalovirus; AID 1259415; activity change, negative = inhibition, % at 57.5 µM; hit rate 4.5% among 410,000; HFF cells, HCMV-luciferase reporter, 72 h; stronger effect = lower value; in the data active means activity change below about -60%; inconclusive means no clear call, values can overlap the other calls; inactive means above about -39%
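Human foreskin fibroblasts infected with luciferase-reporter HCMV at MOI 1 PFU/cell, compounds at two doses. Luciferase measured 72 h post infection; normalized to buffer-only basal and Salinomycin (10uM) controls.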
Lassa entry inh: inhibitors of Lassa virus binding or cell entry; Lassa virus pseudotype entry inhibition, cell reporter; Potency, µM (series often up to 37.9 µM), for the others: top-dose activity change, negative = inhibition, hits mostly inhibitors; hit rate 1.2% among 300,000; AID 540256; calls by dose curve; tested in HEK293 cells; further: potency means the concentration at half of the fitted maximal effect; nearly all actives have a fitted effect of over 50% in size
HCV inhibitor: inhibitors of hepatitis C virus infection | Potency, µM (highest dose often 41.8 µM), for inactives: top-dose activity change, negative = inhibition, hits mostly inhibitors | Huh7.5.1 HCVcc-Cre infection, luciferase reporter, 44 h | hit rate 3.4% among 340,000; active means well fitted inhibition curve with a large enough effect; inconclusive means small, poorly fitted or top-dose-only effect, or another doubt; inactive means no such curve, though single readings can be large or run the other way; further: potency means the concentration at half of the fitted maximal effect
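Cells seeded at 1,000/well and cultured 4 h, then compounds added followed by HCVcc-Cre virus (~0.5 moi). After 44 h further culture, luciferase substrate was added, plates held 15 min at room temperature, and luminescence read for 15 sec.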
* = called active by the depositor; i = inactive; ? = inconclusive; . = no result shown; [ ] = remark or other dose. Sampled rows, rich in hits. Any-hit rate of the full collection: about 7.8%. On the % scale 0 is the no-effect control and ±100 the full control effect.

SMILES | Vaccinia Venus | MARV entry inh | VACV mCherry inh | HCMV antiviral | Lassa entry inh | HCV inhibitor
COc1ccc(CCNC(=O)CCCCCNc2nc(=S)[nH]c3ccccc23)cc1OC | -22.0% | ? | ? | 9.5 | ? | 11.2µM*
CCOc1ncccc1C(=O)N1CCN(c2cc(Cl)ccc2C)CC1 | -27.4% | ? | ? | -19.2 | ? | ?
Cc1ccc(C)c(S(=O)(=O)c2cn(Cc3ccccc3)c3cc(N4CCCC4)c(F)cc3c2=O)c1 | -25.0% | . | -16.8% | 19.3 | -1.8%[46.1 µM] | .
C1CCC(NC(=NC2C3CC4CC(C3)CC2C4)N2CCOCC2)CC1 (configuration not stated) | -12.6%[60.7 µM] | . | ? | . | . | .
Cc1cc(NC(=O)c2ccc(NC(=O)CCS(=O)(=O)c3cccs3)cc2)ccc1Br | -27.4% | ? | -3.1% | -27.1 | ? | .
COCc1c(C(=O)N2CCN(C3CCCC3)CC2)cnn1-c1nccc(-c2cccs2)n1 | -7.8% | . | -11.7% | . | . | .
Cc1nc(N)sc1-c1csc(Nc2ccc(S(N)(=O)=O)cc2)n1 | . | . | . | -15.1 | . | 10µM*
COc1cccc(NC(=O)NC2(C(F)(F)F)Oc3ccccc3O2)c1 | -23.9% | 8.2µM* | ? | 29.9 | -18.9% | ?
O=C(CC(c1ccccc1)c1ccccc1)NCC1CCCO1 (configuration not stated) | . | 17.6% | . | -99.7* | -0.7% | 17.3%
COc1ccccc1OCC(=O)N/N=C/c1c(O)ccc2ccccc12 | . | . | . | -109.1* | . | .
CC(C)Cn1c(=O)c2ccccc2n2c(CCC(=O)Nc3ccc(F)c(F)c3)nnc12 | -14.9% | ? | i | 33.6 | . | .
COc1cccc(C(O)c2nc(-c3ccc(N(C)C)cc3)cs2)c1 (configuration not stated) | -10.8% | . | i | -35.1 | . | .
CCC(=O)Nc1sc(Cc2ccc3c(c2)OCO3)c(C)c1C(N)=O | . | . | . | -11.8 | . | -18.8%
Cc1ccc(C(C)(C)C)cc1S(=O)(=O)N1CC(=O)Nc2ccccc21 | -18.8% | 10µM* | -9.6% | -11.9 | ? | ?
CCCCNC(=O)c1cccc(NC(=O)c2nsc3ccccc23)c1 | -3.4% | . | 5.1% | 64.9 | -6.6%[46.1 µM] | .
CCn1c(=O)cc(OCC(=O)N2CCN(c3ccc(C(C)=O)cc3)CC2)c2ccccc21 | -4.5% | 5.0%[46.1 µM] | -12.5% | 21.6 | 15.5%[46.1 µM] | .
COc1ccc(CC(=O)Nc2cccc(-c3nnc(-c4ccccc4)o3)c2)cc1OC | ? | 4.61µM* | 11.2µM* | ? | 7.3µM* | 6.31µM*
COc1cc2ncnc(NCc3ccccc3F)c2cc1OC | . | . | . | -27.9 | . | 5.3%
CCOc1ccc(N(CC)C(=O)COc2cc(=O)n(CC)c3ccccc23)cc1 | . | -17.1% | . | -95.5* | -26.9% | ?
CCOC(=O)c1c(-c2ccccc2)csc1NC(=O)CSc1nnnn1C | . | ? | . | -32.5 | ? | 7.08µM*
CCc1ccc(N/C(=N/c2nc(C)cc(C)n2)NC(C)=O)cc1 | . | . | . | -60.0* | . | -1.9%
COc1cc2c(cc1OC)C(c1oc(-c3ccc(-c4cc(Cl)ccc4Cl)o3)cc1C)=NCC2 | -14.2% | . | -14.2% | . | . | .
COc1cc2c(cc1OC)C(c1ccc(-c3ccc(Cl)c(Cl)c3)o1)=NCC2 | ? | 5.8µM* | -22.1% | -12.6 | 5.8µM* | 12.6µM*
CN(C)CCCN(C(=O)/C=C/c1cccs1)c1nc2c(F)cccc2s1 | 10µM* | ? | 10µM* | ? | ? | ?
COc1ccc(CNC(=O)COCc2cc(-c3cccs3)on2)cc1 | -6.3% | . | -18.4% | -5.9 | ? | .
Clc1ccc(-c2cn(-c3ccccc3)c3[n+]2CCS3)cc1 | -3.9% | ? | -2.5% | -72.4* | ? | -23.0%
COc1cc(NS(=O)(=O)c2ccc(NC(=O)c3ccc(Cl)cc3Cl)cc2)nc(OC)n1 | 1.7% | . | -13.1% | 9.1 | 6.6%[46.1 µM] | .
COc1ccc(CC(=O)NCCc2cn(C)c3ccccc23)cc1OC | . | . | . | -17.2 | . | .
